According to PubChem BioAssay AID504332 (National Center for Advancing Translational Sciences (NCATS), 2011):
Screen size: about 350,000 compounds; about 31,000 (8.9%) were called active. Roughly 15% stayed inconclusive and do not appear here. Calls follow the shape of the dose curve; as a rule, active = well fitted inhibition curve with a large enough effect; inconclusive = small, poorly fitted or top-dose-only effect; inactive = no such curve, though single readings can be large or run the other way. The entries come from a sample that favours actives as a whole.

Target: Histone-lysine N-methyltransferase EHMT2 (Homo sapiens) (UniProt Q96KQ7)
Sequence (Q96KQ7 913-1193 limits assumed): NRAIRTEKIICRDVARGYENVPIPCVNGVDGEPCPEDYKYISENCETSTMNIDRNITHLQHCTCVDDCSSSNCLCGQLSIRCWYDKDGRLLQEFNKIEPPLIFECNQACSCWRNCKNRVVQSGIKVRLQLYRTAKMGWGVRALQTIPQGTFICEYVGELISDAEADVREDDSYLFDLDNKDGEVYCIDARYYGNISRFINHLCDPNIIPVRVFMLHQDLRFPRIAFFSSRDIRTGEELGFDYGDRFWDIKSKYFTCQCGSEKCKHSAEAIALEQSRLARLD
Assay: qHTS Assay for Inhibitors of Histone Lysine Methyltransferase G9a; also: nearly all actives have a fitted effect of over 75% in size
Details: G9a H3K9 monomethylation, AlphaScreen, 2 h; series mostly up to 59 µM; activity, negative = inhibition: at the top concentration
From the text: Methylated lysines, on the N-terminal tails of histone proteins serve as epigenetic markers to recruit factors that can then modify local chromatin structure to lead to functional consequences. G9a and other members of the SUV39 family of the SET domain-containing superfamily of histone lysine methyltransferases (HMT) have been identified to specifically methylate Lys9 of histone H3 (H3K9). G9a catalyzes the mono- and di-methylation of H3K9 in mammalian euchromatic regions, where the resulting H3K9me2 is indicative of transcriptional repression. […] The inhibition of G9a will result in transcriptional activation and work synergistically with DNA methyltransferase and histone deacetylase inhibitors, to kill cancer cells. This qHTS assay for identification of G9a inhibitors is a chemiluminescence based AlphaScreen (PerkinElmer). Methylation of biotinylated-histone peptide is measured through specific antibody-based detection, in conjunction with streptavidin-coated donor and anti-IgG antibody-coated acceptor beads. The method is particularly well suited for detection of inhibitors acting by the desired histone peptide competitive mechanism and is applicable to testing other HMTs. Although AlphaScreen has significant advantages with its utility in a variety of epigenetic target assays, the primary screening data provided in this deposition should be used with caution due to the prevalence of screening artifacts. An AlphaScreen counterscreen is highly recommended to be run against any putative actives to eliminate non specific artifacts. Alternatively, one can use other AlphaScreen assays in PubChem to filter out promiscuous hits. Quinn et al. A chemiluminescence-based method for identification of histone lysine methyltransferase inhibitors. Mol Biosyst 6(5): 782-8. 2010. PMID: 20567762 [2] Baell,Holloway. New substructure filters for removal of pan assay interference compounds (PAINS) from screening libraries and for their exclusion in bioassays. J Med Chem. 53(7):2719-40. 2010. PMID: 20131845 NIH Molecular Libraries Probe Production Network [MLPCN] NIH Chemical Genomics Center [NCGC] Structural Genomics Consortium (SGC) NIH Grant: 5U54 MH084681-02
To each well of a 1,536w plate, 2ul of HMT enzyme (final 20nM) were added, using a nanoliter dispenser. The G9a- and GLP-inhibitor BIX-01294 (CID: 25150857) are used as an intraplate control, with a 16-point titration in duplicate. A Kalypsys pin-tool transferred 23nl of library compound solution in DMSO to each well. Following a 15 min incubation of enzyme with compounds at room temperature, 1ul mixture of b-H3K9 peptide substrate (final 500nM) and SAM cofactor (final 20uM) were added. Reactions were allowed to proceed at room temperature for 2 hours. Methylated b-H3K9 peptide product was detected with 0.5 ug/mL rabbit polyclonal anti-monomethyl histone H3K9 antibody (Abcam Inc., Cambridge, MA) and 20 ug/mL each streptavidin-coated donor and anti-rabbit IgG acceptor AlphaScreen beads. Antibody and beads were added in a 1ul dispense, for a final volume of 4ul, and plates were incubated, protected from the light, for 10 min at room temperature. Microplates were then read on an EnVision multilabel plate reader using the 1,536 plate HTS AlphaScreen aperture (excitation time 80 ms, measurement time 240 ms).
% is scaled to controls: 0 for no effect and ±100 for the full control effect; potency is read from the fitted curve at half-maximal effect.

`CC(C)(C)NC(=O)CSc1nc(-c2ccc(F)cc2)cc(C(F)(F)F)n1` was tested. Which “activity, negative = inhibition” value did it give?
The value was -8.07% (inactive).

Which Potency does the source give for `CCc1nc(-c2cc(S(=O)(=O)N3CCN(c4ccc(OC)cc4)CC3)ccc2OC)no1` here?
Its Potency is 0.631 µM (active).

How did the “activity, negative = inhibition” value turn out when `Cc1ccc2cccc(NC(=O)c3cccc4ccccc34)c2n1` was run?
Its value is 42.4% (inactive).

Which Potency does the source give for `C=CCNC(=S)NNC(=O)COc1c(Cl)cc(Cl)cc1Cl` here?
Its Potency is 8.91 µM (active).

For `COc1ccccc1NC(=O)c1sc2nc(C)c(C(=O)Nc3ccc(Cl)cc3)c(-c3ccc(Br)cc3)c2c1N`, which “activity, negative = inhibition” value is on record?
The value was -42% (inactive).

`OC(COc1cccc2ccccc12)CN1CCN(c2ccccn2)CC1` (configuration not stated) was tested. Which Potency did it give?
Its Potency is 50.1 µM (active).

How did the “activity, negative = inhibition” value turn out when `Cc1ccc2nc(CNC(=O)c3ccccc3)[nH]c2c1` was run?
Its value is -1.03% (inactive).

How did the “activity, negative = inhibition” value turn out when `COc1ccc(-n2c(SCC(N)=O)nc3c(oc4ccccc43)c2=O)cc1` was run?
Its value is -2.44% (inactive).

Which “activity, negative = inhibition” value does the source give for `O=c1n(Cc2cccc(C(F)(F)F)c2)c2ccccc2c2nc(-c3ccccc3)nn12` here?
The value was 6.25% (inactive).

Which Potency does the source give for `O=C(NC1CCCCC1)c1ccc(-c2ccc(Cl)cc2)o1` here?
The Potency was 44.7 µM (active).

How did the Potency turn out when `N#CC1=C(N)Oc2[nH]c(=S)[nH]c(=O)c2C12C(=O)Nc1ccccc12` (configuration not stated) was run?
Its Potency is 35.5 µM (active).

`COc1ccccc1NC(=O)CC(NCCN(C)C)C(=O)O` (configuration not stated) was tested. Which “activity, negative = inhibition” value did it give?
Its value is 17.5% [at 102 µM] (inactive).

For `CN1CCN(Cc2c(O)ccc3c2oc(=O)c2ccccc23)CC1`, which activity, negative = inhibition is on record?
Its activity, negative = inhibition is -28% [at 2.33 µM] (inactive).

How did the “activity, negative = inhibition” value turn out when `CCCCCn1c(CCCNC(=O)c2ccccc2OC)nc2ccccc21` was run?
Its value is -4.32% (inactive).

How did the activity, negative = inhibition turn out when `CCc1ccc(OCC2c3cc(OC)c(OC)cc3CCN2C(C)=O)cc1` (configuration not stated) was run?
Its activity, negative = inhibition is -15.8% [at 102 µM] (inactive).

Which “activity, negative = inhibition” value does the source give for `COc1ccc(CNC(=O)c2cc3c(=O)[nH]c4ccc(C)cc4c3s2)c(OC)c1` here?
Its value is 9.06% (inactive).

`CC(=O)c1ccc(NC(=O)C2CCN(S(=O)(=O)c3c(C)noc3/C=C/c3ccc(C)cc3)CC2)cc1` was tested. Which “activity, negative = inhibition” value did it give?
Its value is 6.83% (inactive).

`C=CCOc1ccccc1/C=N/NC(=O)Cc1ccccc1` was tested. Which “activity, negative = inhibition” value did it give?
Its value is -1.48% [at 0.501 µM] (inactive).

`O=C(CN1CCCCCC1)Nc1ccc(Br)cc1[N+](=O)[O-]` was tested. Which Potency did it give?
Its Potency is 35.5 µM (active).

How did the “activity, negative = inhibition” value turn out when `COc1cc2ccccc2cc1C(=O)Nc1ccccc1C` was run?
Its value is 16.4% (inactive).

With `Cc1ccc(-c2noc(CSc3nnc(-c4ccc(Cl)cc4)n3C)n2)cc1` as the compound, how does the “activity, negative = inhibition” value read?
The value was 1.74% (inactive).

`CCOc1ccc(NC(=O)C2CC(=O)N=C(N)S2)cc1` (configuration not stated) was tested. Which “activity, negative = inhibition” value did it give?
Its value is -39.6% (inactive).

For `Cc1nc2ccc(NC(=O)N3CCC(c4ccccc4)C3)cc2nc1C` (configuration not stated), which “activity, negative = inhibition” value is on record?
The value was 12.3% [at 12.7 µM] (inactive).

How did the “activity, negative = inhibition” value turn out when `COc1ccc(C(=O)N(Cc2ccc(N(C)C)cc2)C2CCS(=O)(=O)C2)cc1` (configuration not stated) was run?
Its value is -2.24% [at 102 µM] (inactive).

For `CN(C)CCNC(=O)c1[nH]nc2c1CCc1ccccc1-2`, which Potency is on record?
The Potency was 44.7 µM (active).

For `Fc1cccc(-n2ncc3c2ncn2nc(-c4ccccc4Cl)nc32)c1`, which “activity, negative = inhibition” value is on record?
Its value is 5.95% (inactive).

How did the “activity, negative = inhibition” value turn out when `CCc1cccc(C)c1NS(=O)(=O)c1ccc(-c2cc(C)no2)s1` was run?
Its value is -1.34% (inactive).

`CN(CCc1ccccn1)C(=O)c1ccc(OC2CCN(CCc3ccccc3)CC2)cc1` was tested. Which activity, negative = inhibition did it give?
The activity, negative = inhibition was 21.6% [at 102 µM] (inactive).

How did the “activity, negative = inhibition” value turn out when `Cc1ccc(-n2cnc3cc(C(=O)NCCC4=CCCCC4)ccc32)cc1Cl` was run?
Its value is -3.44% (inactive).

`O=C(Nc1ccccc1N1CCOCC1)c1ccc(OCc2cscn2)cc1` was tested. Which “activity, negative = inhibition” value did it give?
The value was -2.78% (inactive).

Which “activity, negative = inhibition” value does the source give for `CCOCCCNC(=O)c1c(NC(=O)Cc2coc3c(C)c(C)ccc23)sc2c1CCC2` here?
Its value is -3.27% (inactive).

With `COCCNC(=S)N/N=C/c1c(C)[nH]c2ccccc12` as the compound, how does the “activity, negative = inhibition” value read?
The value was -8.34% (inactive).

`Cc1ccc(C)c(N2CCN(C(=O)CCCCCn3c(=S)[nH]c4ccc(N5CCOCC5)cc4c3=O)CC2)c1` was tested. Which “activity, negative = inhibition” value did it give?
The value was 65.5% (inactive).

Which Potency does the source give for `CNc1ccc(SC#N)cc1` here?
Its Potency is 44.7 µM (active).

`CCOc1cccc(-c2nn3c(-c4ccccn4)nnc3s2)c1` was tested. Which “activity, negative = inhibition” value did it give?
Its value is -13.9% (inactive).

How did the “activity, negative = inhibition” value turn out when `c1ccc(Nc2n[nH]nc2-c2ccccc2)cc1` was run?
Its value is 3.87% (inactive).

`CCC(C)c1ccc(NC(=S)N2CCCC2)cc1` (configuration not stated) was tested. Which activity, negative = inhibition did it give?
The activity, negative = inhibition was 6.13% [at 102 µM] (inactive).

For `Cc1cccc(CNC(=O)c2cnc3sc(N4CCCCC4)nn3c2=O)c1`, which “activity, negative = inhibition” value is on record?
The value was 7.83% (inactive).

`CCN(CC)CCNc1ncnc2c1cnn2-c1cc(Cl)ccc1C` was tested. Which “activity, negative = inhibition” value did it give?
The value was -26.5% (inactive).

Which “activity, negative = inhibition” value does the source give for `C=CCNc1nc(N)c([N+](=O)[O-])c(NC2CCCCC2)n1` here?
Its value is -5.17% [at 102 µM] (inactive).

Which “activity, negative = inhibition” value does the source give for `O=C1CCCN1C(=O)COc1ccc([N+](=O)[O-])cc1` here?
The value was 4.7% (inactive).

How did the Potency turn out when `FC(F)Oc1ccc(NC(=S)NCc2ccco2)cc1Cl` was run?
The Potency was 50.1 µM (active).

With `Cc1ccc(CS(=O)(=O)c2ncc(Cl)c(C(=O)Nc3nnc(C)s3)n2)cc1` as the compound, how does the Potency read?
The Potency was 14.1 µM (active).

For `COC(=O)c1sc2ncccc2c1OCc1ccc(Cl)cc1Cl`, which “activity, negative = inhibition” value is on record?
Its value is 15.5% (inactive).

For `O=C(Cc1ccccc1Cl)N1CCOCC1`, which “activity, negative = inhibition” value is on record?
The value was 2.49% [at 102 µM] (inactive).

How did the “activity, negative = inhibition” value turn out when `COCCN1C(=O)C(=O)/C(=C(/O)c2ccc(S(=O)(=O)N3CCOCC3)cc2)C1c1ccc(OC)c(OC)c1` (configuration not stated) was run?
The value was -13% [at 102 µM] (inactive).

With `O=C(CSc1nnc(Nc2ccccc2)s1)Nc1cccnc1Cl` as the compound, how does the activity, negative = inhibition read?
Its activity, negative = inhibition is -22.7% [at 102 µM] (inactive).
